Compounds with a hit are over-represented: about 3.4% of the library has one in this group of screens.
ADAM17 inh: ADAM17 inhibition, QFRET primary screen. P78536. recombinant ADAM17, EDANS/DABCYL FRET peptide cleavage. inhibition, % at 6.95 µM. 0.83% of 370,000 active. AID 720648;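 active means inhibition above the mean of compounds lying between control limits plus 3 SD, set per campaign, cut at about 8.5% in these data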;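 further: 0% = DMSO-only wells as the low control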
ADAM10 inh: inhibitors of human ADAM10; 0.62% of 370,000 active; recombinant ADAM10, EDANS/DABCYL FRET peptide cleavage, 3 h; inhibition, % at 7 µM; AID 720582;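 active means inhibition above a per-campaign cutoff equal to the mean of compounds falling between control-based bounds plus 3 SD, cut at about 20% in these data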;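 further: 0% = DMSO wells while the 100% control is not disclosed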
KLK7 zymogen act: activators of human kallikrein-7 zymogen; activation, % at 7 µM; purified proKLK7, EDANS-DABCYL substrate fluorescence; 100% is mature enzyme control, 0% vehicle; AID 652039; 0.9% of 370,000 active;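 active means activation above the mean of all tested compounds plus 3 SD, computed per campaign excluding outliers beyond control limits, cut at about 13% in these data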
sPLA2-III inh: Blocks human group III sPLA2 activity | inhibition, % at 12.2 µM | QFRET BODIPY PC-A2 liposome hydrolysis, fluorescence | 0.56% of 370,000 active | AID 743126;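 active means inhibition above mean plus 3 SD of compounds lying within the high and low control bounds, cut at about 19% in these data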;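 further: 0% = median of test compound wells and 100% = no enzyme DMSO wells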
NRP1-CendR mod: NRP-1/CendR interaction modulation. O14786. FAM-RPARPAR peptide binding to NRP-1, fluorescence polarization. inhibition, % at 25 µM. 0.85% of 360,000 active. AID 602438;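 active means inhibition or corrected inhibition above about 18%, plus a signal ratio from 0.5 to 1.5, limit read from the data, passing the limit was not always enough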
Target sequence (O14786 whole entry, looked up): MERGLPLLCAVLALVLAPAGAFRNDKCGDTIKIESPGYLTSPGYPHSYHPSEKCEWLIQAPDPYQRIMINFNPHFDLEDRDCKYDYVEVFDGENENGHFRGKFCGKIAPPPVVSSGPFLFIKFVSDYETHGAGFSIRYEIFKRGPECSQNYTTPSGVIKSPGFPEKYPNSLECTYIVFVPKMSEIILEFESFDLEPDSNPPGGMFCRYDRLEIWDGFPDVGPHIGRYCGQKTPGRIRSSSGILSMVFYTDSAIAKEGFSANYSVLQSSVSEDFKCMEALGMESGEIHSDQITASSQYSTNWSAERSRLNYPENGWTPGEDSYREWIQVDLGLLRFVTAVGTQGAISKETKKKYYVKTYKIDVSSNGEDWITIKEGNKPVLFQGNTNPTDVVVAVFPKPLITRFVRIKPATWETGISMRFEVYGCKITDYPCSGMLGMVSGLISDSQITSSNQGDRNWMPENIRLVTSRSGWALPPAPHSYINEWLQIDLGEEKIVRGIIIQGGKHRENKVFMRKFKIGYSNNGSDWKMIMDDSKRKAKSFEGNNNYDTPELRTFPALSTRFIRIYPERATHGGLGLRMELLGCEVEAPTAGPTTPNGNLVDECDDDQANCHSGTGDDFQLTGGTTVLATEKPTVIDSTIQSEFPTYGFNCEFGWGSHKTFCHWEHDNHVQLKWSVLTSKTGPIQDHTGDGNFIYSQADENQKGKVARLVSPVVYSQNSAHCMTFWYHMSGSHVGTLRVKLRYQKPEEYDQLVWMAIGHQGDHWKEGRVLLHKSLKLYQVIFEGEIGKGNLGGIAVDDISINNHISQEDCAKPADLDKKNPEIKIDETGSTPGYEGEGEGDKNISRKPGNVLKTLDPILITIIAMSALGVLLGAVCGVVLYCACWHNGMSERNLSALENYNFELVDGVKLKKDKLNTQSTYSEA
sPLA2 confirm: human GIII-sPLA2 inhibition, confirmation. shares compounds with sPLA2-III inh. recombinant hGIII-sPLA2, BODIPY PC-A2 QFRET fluorescence. inhibition, % at 12.2 µM. 34% of 2,000 active. AID 743280;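 active means mean inhibition across triplicates above the hit cutoff set in the earlier primary screen, cut at about 19% in these data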;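 further: 0% = enzyme with DMSO and 100% = DMSO wells lacking enzyme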
535nm interf: 535nm fluorescence interference, HGIII-sPLA2 counter-screen; shares compounds with sPLA2-III inh; BODIPY FL product fluorescence interference, QFRET; inhibition, % at 12.2 µM; 8.5% of 2,000 active;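 active means average inhibition above the solvent-only control mean plus 3 SD, cut at about 6% in these data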;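 further: 0% = DMSO with substrate plus product and 100% = DMSO with substrate alone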
Starred values were filed as active, the others as inactive; i = inactive; . = no result given.

SMILES | ADAM17 inh | ADAM10 inh | KLK7 zymogen act | sPLA2-III inh | NRP1-CendR mod | sPLA2 confirm | 535nm interf
O=C(NCc1ccccc1)[C@H]1CCCN1C(=O)[C@H]1CCCN1C(=O)c1cccc(Cl)c1 | -1 | 1 | -1 | 3 | . | . | .
CC(CSc1nnnn1-c1ccccc1)Cn1c(N2CCCC2)nc2c1c(=O)[nH]c(=O)n2C (centres undefined) | -9 | -7 | 0 | 21* | -13 | 0 | -21
COC(=O)[C@]12C[C@H](CC(=O)N3CCCC3)C(=O)N(Cc3cccc4ccccc34)C1=C[C@H](C(C)C)O[C@@H]2C1CC1 | 0 | 7 | 0 | -3 | . | . | .
N#Cc1cccc(C(=O)N2CCC(Oc3cccnc3)CC2)c1 | -3 | 0 | 0 | -3 | . | . | .
COc1ccc(-c2c(C#N)c(SCC(N)=O)nc3c2CCCC3)cc1 | 3 | 3 | 0 | 20* | 1 | 20* | -7
Cc1coc2c(C)c3oc(=O)c(CCC(=O)NCCC(=O)O)c(C)c3cc12 | -26 | -62 | 8 | 15 | -14 | . | .
NC(c1csc(Nc2cc(NCc3ccco3)ncn2)n1)c1ccccc1Cl (centres undefined) | -1 | -5 | -1 | 23* | -31 | -5 | -3
OCC(CCc1c[nH]c2ccccc12)c1c[nH]c2ccccc12 (centres undefined) | -22 | -16 | 1 | 35* | . | 10 | 10*
NC(=O)C1CCN(c2nc(-c3ccccc3Br)cs2)CC1 | 2 | 0 | 1 | 7 | . | . | .
O=C(CSc1nnc(-c2ccco2)n1-c1ccc(Cl)cc1)Nc1ccccc1-c1ccccc1 | 4 | 4 | 0 | -11 | . | . | .
C#CCNC(=O)C[C@H]1C[C@@]2(C(=O)OC)C(=C[C@H](COCc3ccccc3)O[C@@H]2C)N(Cc2ccco2)C1=O | -2 | 0 | 0 | -3 | . | . | .
COC[C@@H]1CCCN1c1cccc2c1S(=O)(=O)N1CC[C@@H](C1)O2 | -1 | -2 | 0 | 1 | . | . | .
Oc1ccccc1/C=N/n1c(COc2ccccc2)n[nH]c1=S | -7 | -14 | -1 | 24* | 2 | 16 | 2
Cc1ccc(C(=O)CSc2nnc(-c3ccccn3)n2-c2ccccc2)cc1 | 1 | 4 | 0 | -40 | . | . | .
COc1ccccc1C=NNC(=O)c1ccncc1 | 1 | 1 | 1 | -3 | -1 | . | .
C=CCN1C(=O)[C@H](CC(=O)N2CCCC2)[C@@]2(C(=O)OCC)CCCC=C12 | -3 | -10 | 0 | 3 | . | . | .
CN(C)C(=O)c1ccc(N=Nc2c(O)c3ccccc3[nH]c2=O)cc1 | -1 | -5 | 0 | 4 | -2 | . | .
Cc1cc(C(=O)NNC(=S)Nc2ccccc2)nn1C | -1 | 12 | -1 | 29* | 1 | 23* | 0
COc1ccccc1C1NC(=O)NC(C)=C1C(=O)OC1CCCCC1 (centres undefined) | 1 | -16 | 0 | 12 | 3 | . | .
N=C1C=CC(=C(c2ccc(N)cc2)c2ccc(N)cc2)C=C1 | -7 | -9 | 0 | 21* | -26 | 17 | -1
COc1ccc(S[C@]2(C(=O)N3CCOCC3)CC(=O)N(C(=O)Nc3ccc(C)c(Cl)c3)[C@@H]2c2ccc(OC)cc2)cc1 | 4 | 6 | 0 | -13 | . | . | .
COC(=O)c1cc(C(=O)Nc2nc3ccccc3[nH]2)cc([N+](=O)[O-])c1 | 3 | 9 | 1 | 29* | 3 | 15 | 7.0*
CCc1ccc(NC(=S)Nc2ccc3cn[nH]c3c2)cc1 | -18 | -41 | -1 | 19* | 1 | 11 | -6
NNc1nc2c(F)cc(F)cc2s1 | -1 | -8 | 0 | 20* | -1 | 20* | 5
CC1CCCCN1C(=S)NCCc1ccccc1 (centres undefined) | 2 | 14 | 0 | 22* | -7 | 9 | -6
SMILES | ADAM17 inh | ADAM10 inh | KLK7 zymogen act | sPLA2-III inh | NRP1-CendR mod | sPLA2 confirm | 535nm interf
COc1cc(/C=N/NC(=O)c2ccc3c(c2)OCCO3)c(Br)c(Br)c1O | 3 | -6 | -2 | 2 | 4 | . | .
Cc1ccc(NC(=O)Cc2ccc(OC(F)F)cc2)c(S(=O)(=O)N2CCOCC2)c1 | -1 | 3 | 0 | -7 | . | . | .
CC(=O)CC[C@@H]1CC[C@]2(CCCN(S(C)(=O)=O)C2)O1 | -2 | -14 | 0 | 22* | . | -2 | -6
COC(=O)C1CN(CCO)CCS(=O)(=O)N1Cc1cn(Cc2ccc(C)cc2)nn1 (centres undefined) | 0 | 0 | 0 | 3 | . | . | .
NC(c1csc(Nc2cc(Oc3ccccc3)ncn2)n1)c1ccccc1Cl (centres undefined) | 2 | -7 | 0 | 21* | -12 | 13 | -3
Cc1ccc(CNC(=O)CSc2nc3[nH]ncc3c(=O)[nH]2)cc1 | -3 | -6 | 0 | 19* | 5 | -2 | -5
Cc1ccc(NC(=O)[C@H]2CC(=O)O[C@@H]2c2ccccc2)c(C)c1 | -4 | -5 | 1 | 7 | . | . | .
CC(C)(C)CN1CCNC[C@H]1Cc1cccc2ccccc12 | -1 | -2 | 0 | 5 | -13 | . | .
CN(Cc1ccccc1)S(=O)(=O)c1cccc(C(=O)OCc2ccccc2Cl)c1 | 3 | 9 | -1 | -11 | . | . | .
CCOC(=O)C1=C(C)NC(=O)NC1c1ccc(N(CC)CC)cc1 (centres undefined) | 5 | 12 | 0 | 20* | -13 | 7 | -5
c1ccc(-c2ccc(CNc3nc(-c4ccccn4)nnc3-c3ccccc3)cc2)cc1 | 5 | 14 | . | 27* | . | -1 | -31
Cc1c(Cl)ccc2sc(NC(=O)CN3C(=O)c4ccccc4C3=O)nc12 | -2 | -4 | 0 | 20* | -10 | 0 | -8
COc1ccc(-n2c(C)cc(C)c(C(C)=O)c2=S)cc1 | -4 | -1 | 0 | 20* | -7 | 4 | -6
CC1(C)Oc2ccc3ccc(=O)oc3c2C(/C=N/O)=C1Cl | -17 | -35 | 0 | 21* | 13 | 8 | -5
CSCc1cc(N(C)C)nc(SCc2ccc(Cl)c(Cl)c2)n1 | 5 | 7 | 0 | 21* | -1 | -15 | -14
N#Cc1ccc2nc(-c3ccc(CN4CCC(c5nc6ccccc6[nH]5)CC4)cc3)c(-c3ccccc3)nc2c1 | -15 | -56 | -5 | -7 | . | . | .
CCCOc1ccc(Br)cc1CSC(=N)N | 0 | -6 | 0 | 35* | 1 | 18 | -15
Cc1ccc(Nc2c(-c3ccccn3)nc3cccc(C)n23)cc1 | 5 | 16 | 0 | 23* | -5 | 12 | -25
COc1cc(C2Nc3ccccc3C(=O)N2NS(C)(=O)=O)c([N+](=O)[O-])cc1OC (centres undefined) | -24 | -74 | 6 | 1 | -4 | . | .
Cc1cc(Br)cn2c(Cc3ccccc3C(F)(F)F)c(-c3ccco3)nc12 | -4 | -15 | 1 | 10 | . | . | .
CCC(C)NC(=S)N(Cc1cc2cc(C)ccc2n2nnnc12)CC(C)(C)NC(C)C (centres undefined) | -10 | -11 | -1 | 21* | 4 | 6 | -8
